Bioassay records as filed in PubChem.
Most compounds without a hit are left out; they make up all but 11% or so of the library.
hNpr1 antagonist: Natriuretic polypeptide receptor (hNpr1) antagonism - Primary qHTS | HEK293 hNpr1 GloSensor cGMP, ANP-stimulated luminescence | Potency, µM (titrated, usually from 46.3 µM), inactives show at the top dose activity change, negative = inhibition, usual class: inhibitors | Atrial natriuretic peptide receptor 1 (Homo sapiens), P16066 | hit rate 1.6% among 76,000 | AID 1347048, 2019; further: on the % scale 0 is the no-effect control and ±100 the full control effect; nearly all actives have a fitted effect of over 60% in size
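Compound pre-incubated 30 min at room temperature on GloSensor-loaded HEK293 cells stably carrying hNpr1 and the pGS-40F cGMP biosensor. Stimulation uses hNppA at 0.1 nM final; luminescence is taken at baseline and 20 min post-agonist.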
Luciferase inh: Firefly luciferase inhibition profiling of diverse chemical library using quantitative high-throughput screening. purified P. pyralis luciferase, luminescence, biochemical. AID 1347043, 2019. Potency, µM (top dose mostly 115 µM), actives largely listed as inhibitors. hit rate 2.5% among 76,000; active means well fitted curve in the direction sought with a large enough effect; inconclusive means small, poorly fitted or top-dose-only effect, or another doubt; inactive means no such curve, though single readings can be large; an effect the other way counts as inactive or inconclusive; further: on the % scale 0 is the no-effect control and ±100 the full control effect; nearly all actives have a fitted effect of over 65% in size
Target sequence (P08659 whole entry, looked up): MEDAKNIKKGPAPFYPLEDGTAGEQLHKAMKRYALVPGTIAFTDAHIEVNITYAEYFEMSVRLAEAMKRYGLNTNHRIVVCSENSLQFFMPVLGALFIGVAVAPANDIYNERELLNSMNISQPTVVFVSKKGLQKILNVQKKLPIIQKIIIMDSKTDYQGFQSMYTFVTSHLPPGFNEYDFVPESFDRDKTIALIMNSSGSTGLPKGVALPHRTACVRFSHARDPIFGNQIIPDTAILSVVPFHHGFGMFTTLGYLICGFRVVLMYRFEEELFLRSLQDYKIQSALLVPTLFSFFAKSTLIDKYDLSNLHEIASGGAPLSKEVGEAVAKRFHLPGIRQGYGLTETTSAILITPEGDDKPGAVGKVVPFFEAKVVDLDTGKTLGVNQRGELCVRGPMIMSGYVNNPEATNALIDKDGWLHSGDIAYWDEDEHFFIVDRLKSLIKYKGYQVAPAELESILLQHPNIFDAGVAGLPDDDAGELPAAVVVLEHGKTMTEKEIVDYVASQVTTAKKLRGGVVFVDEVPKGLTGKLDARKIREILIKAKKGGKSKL
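Luminescence read by CCD imager after adding enzyme (10nM final) to wells holding compound, titrated in qHTS. Substrates 10uM each D-luciferin and ATP; buffer 50mM Tris acetate pH 7.5, 10mM Mg acetate, Tween-20, BSA.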
HEK293 tox: Cytotoxic Profiling in HEK 293 Cell Line of Diverse Libraries Using Quantitative High-Throughput Screening | HEK 293 viability, ATP luminescence (CellTiter-Glo), 48-72 h | Potency, µM (doses to about 115 µM), for inactives: top-dose activity change, negative = cytotoxicity, most hits filed as inhibitors | hit rate 6.6% among 94,000 | AID 1345083, 2018; active means well fitted curve in the direction sought with a large enough effect; inconclusive means small, poorly fitted or top-dose-only effect, or another doubt; inactive means no such curve, though single readings can be large; an effect the other way counts as inactive or inconclusive; further: on the % scale 0 is the no-effect control and ±100 the full control effect; nearly all actives have a fitted effect of over 60% in size
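250 HEK 293 cells/well; compound by pintool; incubated 48 or 72 hr at 37 degree Celsius; CellTiter-Glo added, 10 min RT, luminescence imaged.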
NIH3T3 tox: Cytotoxic Profiling in NIH 3T3 Cell Line of Diverse Libraries Using Quantitative High-Throughput Screening; AID 1345082, 2018; Potency, µM (highest dose often 96.7 µM), inactives show at the top dose activity change, negative = cytotoxicity, hits mostly inhibitors; NIH 3T3 viability, CellTiter-Glo ATP luminescence, 48-72 h; hit rate 4.3% among 94,000; active means well fitted curve in the direction sought with a large enough effect; inconclusive means small, poorly fitted or top-dose-only effect, or another doubt; inactive means no such curve, though single readings can be large; an effect the other way counts as inactive or inconclusive; further: on the % scale 0 is the no-effect control and ±100 the full control effect; nearly all actives have a fitted effect of over 55% in size
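Cytotoxicity is measured as loss of cellular ATP: NIH 3T3 cells (400/well) are exposed to compound for 48 or 72 hr at 37 °C, then CellTiter-Glo luminescence is imaged after 10 min at room temperature.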
NPR1 antag cnf: Natriuretic polypeptide receptor (hNpr1) antagonism - Confirmation | AID 1347044, 2019 | shares compounds with hNpr1 antagonist | hit rate 76% among 1,400 | HEK293 hNpr1 cGMP GloSensor luminescence, ANP-stimulated | Potency, µM (series often up to 57.6 µM), without a hit: at the top dose activity change, negative = inhibition, most hits filed as inhibitors; further: nearly all actives have a fitted effect of over 70% in size
NPR2 antag: Natriuretic polypeptide receptor (hNpr2) antagonism - Subtype selectivity assay | shares compounds with hNpr1 antagonist | HEK293 hNpr2 GloSensor cGMP luminescence, CNP-stimulated | Potency, µM (highest dose often 57.6 µM), for inactives: top-dose activity change, negative = inhibition, actives largely listed as inhibitors | hit rate 67% among 1,400 | AID 1347046, 2019; further: nearly all actives have a fitted effect of over 70% in size
FLuc counter: Natriuretic polypeptide receptor (hNpr1) antagonism - Confirmation firefly luciferase (FLuc) inhibition counterscreen | purified FLuc enzyme, luminescence, Km substrate | hit rate 0.7% among 1,400 | shares compounds with hNpr1 antagonist | Potency, µM (highest dose often 57.6 µM), without a hit: top-dose activity change, negative = inhibition, most hits filed as inhibitors | AID 1347047, 2019; active means well fitted curve in the direction sought with a large enough effect; inconclusive means small, poorly fitted or top-dose-only effect, or another doubt; inactive means no such curve, though single readings can be large; an effect the other way counts as inactive or inconclusive; further: 0% is about no effect
GloSensor cGMP: Natriuretic polypeptide receptor (hNpr1) antagonism - Counterscreen GloSensor control cell line; Potency, µM (top dose mostly 57.6 µM), without a hit: top-dose activity change, negative = inhibition, hits mostly inhibitors; hit rate 69% among 1,400; AID 1347051, 2019; HEK293 GloSensor cGMP, SNP-stimulated, luminescence; shares compounds with hNpr1 antagonist; further: on the % scale 0 is the no-effect control and ±100 the full control effect; nearly all actives have a fitted effect of over 70% in size
* marks the source's active call; other numbers are inactive results; [ ] = remark or other dose. Unless noted, the call rests on the fitted dose curve. Potency means the concentration at half of the fitted maximal effect.

O=C(Nc1cnc(-c2ccccc2)nc1)c1cccc(F)c1 was read as hNpr1 antagonist -4%, Luciferase inh inconclusive, HEK293 tox -16% and NIH3T3 tox 4%.
For Cc1ccc(S(=O)(=O)N2CCc3c(C(=O)NCc4ccccn4)cccc32)cc1 the results were hNpr1 antagonist 11µM*, Luciferase inh inactive, HEK293 tox inconclusive, NIH3T3 tox inconclusive, NPR1 antag cnf 24µM*, NPR2 antag 24µM*, FLuc counter -7% and GloSensor cGMP 31µM*.
Cc1ccc(-c2noc([C@@H]3C[C@H](NC(=O)CC(C)(C)C)CN3C)n2)cc1 was read as hNpr1 antagonist 35µM*, Luciferase inh inactive, HEK293 tox 89µM*, NIH3T3 tox inconclusive, NPR1 antag cnf inconclusive, NPR2 antag inconclusive, FLuc counter -25%[86.2 µM] and GloSensor cGMP inconclusive.
O=C(C[C@@H]1CCNC[C@@H]1Cc1cc(CSc2ccccc2)on1)NC1CC1 was read as hNpr1 antagonist 4%[70.6 µM], Luciferase inh inactive, HEK293 tox -26%[172 µM] and NIH3T3 tox -28%[174 µM].
`FC(F)(F)c1ccc(N2C3CCC2CN(Cc2cccs2)C3)cc1` gave HEK293 tox inconclusive, NIH3T3 tox inconclusive, NPR1 antag cnf 24µM*, NPR2 antag 21µM*, FLuc counter 1% and GloSensor cGMP 17µM*.
COCCNC(=O)c1ccc(CC2CCN(C(=O)CCc3ccc(OC)cc3)CC2)cc1 was read as hNpr1 antagonist -17%, Luciferase inh inactive, HEK293 tox inconclusive and NIH3T3 tox -29%.
Screening CC1=NS(=O)(=O)N(C)C=C1C(=O)OCc1nc(-c2ccc(OC(F)(F)F)cc2)no1 returned hNpr1 antagonist 10µM*, Luciferase inh inactive, HEK293 tox 40µM*, NIH3T3 tox inconclusive, NPR1 antag cnf 15µM*, NPR2 antag 14µM*, FLuc counter 2% and GloSensor cGMP 12µM*.
Screening O=C(N1CCC2(CC1)CC(Cc1nc(-c3cnccn3)no1)CCO2)C1(c2ccccc2)CC1 (stereo unspecified) returned hNpr1 antagonist 1%, Luciferase inh inactive, HEK293 tox inconclusive and NIH3T3 tox -20%.
`Cc1ccc(-c2nc(C(=O)NCc3ccc(Cl)cc3)no2)cc1` gave hNpr1 antagonist 2%, Luciferase inh inactive, HEK293 tox -6% and NIH3T3 tox -24%.
`CC1Oc2ccc(NC(=O)Cc3ccccc3)cc2CN(Cc2ccc(Cl)cc2)C1=O` (stereo unspecified) gave hNpr1 antagonist 11µM*, Luciferase inh inactive, HEK293 tox inconclusive, NIH3T3 tox inconclusive, NPR1 antag cnf 22µM*, NPR2 antag 19µM*, FLuc counter 4% and GloSensor cGMP 17µM*.
For CCOc1ccc(CC(=O)Nc2ccc(-c3nnc4n3CCCC4)cc2)cc1 the results were hNpr1 antagonist -1%, Luciferase inh inactive, HEK293 tox -4% and NIH3T3 tox -27%.
Screening O=C(c1ccc2[nH]ccc2c1)N1CCN(c2cc(-c3ccccc3)[nH]n2)CC1 returned hNpr1 antagonist inconclusive, Luciferase inh inactive, HEK293 tox inconclusive, NIH3T3 tox inconclusive, NPR1 antag cnf inconclusive, NPR2 antag inconclusive, FLuc counter 1% and GloSensor cGMP -27%.
Screening O=C(NCCc1ccccc1)c1cnc2n[nH]c(-c3ccccc3)c2n1 returned hNpr1 antagonist -17%[70.6 µM], Luciferase inh inactive, HEK293 tox -26%[172 µM] and NIH3T3 tox inconclusive.
COc1ccc2nc(C[C@@H]3C[C@@H](C(C)C)[C@H](CNCc4ccccc4OC)C=C3C)[nH]c2c1 was read as hNpr1 antagonist -26%, Luciferase inh inactive, HEK293 tox 20µM*, NIH3T3 tox 28µM*, NPR1 antag cnf inconclusive, NPR2 antag inconclusive, FLuc counter -2% and GloSensor cGMP -26%.
Screening COc1cc(Cl)ccc1C(=O)NC1CCN(c2cc(C(F)(F)F)nc(C)n2)CC1 returned hNpr1 antagonist inconclusive, Luciferase inh inactive, HEK293 tox inconclusive, NIH3T3 tox inconclusive, NPR1 antag cnf 22µM*, NPR2 antag 22µM*, FLuc counter 2% and GloSensor cGMP 19µM*.
COc1ccc(C(=O)NC2CCCN(Cc3ccc(-c4cc(C)cc(C)c4)cc3)C2)cc1 (stereo unspecified) was read as HEK293 tox -17% and NIH3T3 tox -12%.
Screening CN(Cc1cccc(C(=O)Nc2cccc(C#N)c2)c1)CC1COCCO1 (stereo unspecified) returned hNpr1 antagonist inconclusive, Luciferase inh inactive, HEK293 tox inconclusive, NIH3T3 tox -17%, NPR1 antag cnf inconclusive, NPR2 antag inconclusive, FLuc counter 1% and GloSensor cGMP 0%.
O=C(NC(c1ccccc1)c1ccccc1)c1cnc2c(c1)N(C(=O)Cc1ccc(O)cc1)CCC2 was read as hNpr1 antagonist -8%, Luciferase inh inactive, HEK293 tox -30% and NIH3T3 tox inconclusive.
`CCc1nc(-c2c3n(c(=O)n(Cc4ccccc4C)c2=O)CCCC3)no1` gave hNpr1 antagonist -9%, Luciferase inh inactive, HEK293 tox -4% and NIH3T3 tox inconclusive.
COC(=O)c1cccc(NC(=S)N[C@H]2CO[C@H]3[C@@H]2OC[C@@H]3n2cc(-c3ccccc3)nn2)c1 was read as hNpr1 antagonist 11µM*, Luciferase inh inactive, HEK293 tox inconclusive, NIH3T3 tox inconclusive, NPR1 antag cnf 12µM*, NPR2 antag 17µM*, FLuc counter -7% and GloSensor cGMP 12µM*.
